Results filed as inconclusive are left out. A number with no mark means an inactive call. The source made the active and inactive calls. Calls follow the shape of the dose curve; as a rule, active = well fitted inhibition curve with a large enough effect; inconclusive = small, poorly fitted or top-dose-only effect; inactive = flat fitted curve, though single readings scatter.
system: CRL-7250; assay: Cytotoxic Profiling of Annotated Libraries Using Quantitative High-Throughput Screening (AID 1296008); conditions: Five cell lines viability, CellTiter-Glo ATP luminescence, 48-72 h; max response: hits give low values; also: nearly all actives have a fitted effect of over 60% in size
How it was run: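 Cytotoxicity was measured as CellTiter-Glo ATP luminescence, read after 10 min at room temperature. Compound treatment of the cells lasted 48 or 72 hr at 37 degrees Celsius in a qHTS format.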
% is scaled to controls: 0 for no effect and ±100 for the full control effect.

Compound	max response [%]	outcome
O=C(OCC1OC(Oc2ccc(O)cc2COC(=O)C2(O)C(O)CCC(=O)C2OC(=O)C2C=CCC2)C(OC(=O)C2C=CCC2)C(O)C1O)C1C=CCC1 (stereo unspecified)	-0.0328	
CC(C)c1cc2c(c(O)c1O)[C@@]13CCCC(C)(C)C1[C@@H](O)[C@@H]2OC3=O (stereo partly specified)	4.77	
COc1cc(/C=C/C(=O)O[C@H]2C[C@@H]3C(C(=O)O)=CO[C@@H](O[C@@H]4O[C@H](CO)[C@@H](O)[C@H](O)[C@H]4O)[C@@H]3[C@H]2C)ccc1O		inactive
CC1(C(=O)O)CCCC2(C)C3CC4C5CC3(CCC12)CC45C (stereo unspecified)	-3.47	
C=C1C(O)CCC2(C)CC3(OC)OC(=O)C(C)=C3CC12 (stereo unspecified)		inactive
COc1cc(C2Oc3c(OC)cc(CCCO)cc3C2CO)ccc1O (stereo unspecified)		inactive
C/C=C1/[C@H](O[C@@H]2O[C@H](CO)[C@@H](O)[C@H](O)[C@H]2O)OC=C(C(=O)OC)[C@H]1CC(=O)OCCc1ccc(O)c(O)c1	-12.9	
CCCC1=CC2=C(CO1)C(=O)C(C)(O)C(OC(=O)c1c(C)cc(OC)cc1O)C2 (stereo unspecified)	-6.12	
CC1(C)CCC[C@]2(C)C1CC=C(CO)[C@H]2CC/C(=C/CO)CO (stereo partly specified)	-11.4	
C=C1CC[C@H]2[C@@](C)(CCC(OC3OC(CO)C(O)C(O)C3O)[C@@]2(C)CO)C1C(=O)CC1=CCOC1=O (stereo partly specified)		inactive
CC(C)(O)C1OC1C1=CC(=O)C2(C)OC2C1O (stereo unspecified)		inactive
CC(=O)O[C@H]1C[C@@H](O)C(C)(C)C2C[C@@H](OC(C)=O)[C@@]3(C)C4=CCC(C(CO)CC(O)C5OC5(C)C)[C@]4(C)CCC3[C@]21C (stereo partly specified)		inactive
C=C[C@@]1(C)CCC2=C([C@H]1OC(C)=O)[C@H](OC(C)=O)CC1[C@](C)(C(=O)OC)CC[C@H](OC(C)=O)[C@]21C (stereo partly specified)	-6.44	
CC1=C2C(=O)C=C(CO)C2[C@H]2OC(=O)[C@H](C)[C@@H]2[C@@H](OC(=O)Cc2ccc(O)cc2)C1 (stereo partly specified)		inactive
O=C(NCCN1CCCC1)c1cc(-c2ccc(CN3CCOCC3)cc2)nc2ccc(F)cc12	3.26	
CN1CCN(c2nc(-c3ccc(C(=O)NC4(C(=O)NCC#N)CCCCC4)cc3)cs2)CC1	2.74	

Compound	max response [%]	outcome
CC1(C)CC[C@]2(C(=O)O)CC[C@]3(C)C(=CCC4[C@@]5(C)C(=O)C[C@H](O)[C@@](C)(CO)C5CC[C@]43C)[C@@H]2C1 (stereo partly specified)	-2.6	
CC(=O)OC/C(=C/C(=O)O)CC[C@@H]1C(C)=CC(=O)[C@@H]2C(C)(C)CCC[C@@]12C		inactive
C/C=C(\C)C(=O)OC[C@H]1O[C@@H](O[C@H]2[C@@H](O[C@H]3O[C@H](COC(=O)/C(C)=C/C)[C@@H](O)[C@H](O)[C@H]3O[C@@H]3O[C@H](COC(=O)/C(C)=C/C)[C@@H](O)[C@H](OC(=O)/C(C)=C/C)[C@H]3O)O[C@H](COC(=O)/C(C)=C/C)[C@@H](O)[C@@H]2O)[C@H](O)[C@@H](O)[C@@H]1O	-1.79	
CC1(CO)CCCC2(C)C3COC(=O)C3=CC(O)C12 (stereo unspecified)	1.03	
C=C1CC[C@@H]2C(C)(C)CCC[C@@]2(C)[C@@H]1CC/C(=C/C(=O)OC)COC(C)=O	-1.64	
CS(=O)(=O)c1ccccc1N1CCN(c2nc3c(c(=O)[nH]2)CSCC3)CC1	0.787	
CC(=O)OC1CC2C(C)(C)C(=O)C=CC2(C)C2CC(=O)C3=C(CCC3C3=CC(O)OC3=O)C12C (stereo unspecified)	3.26	
CC(C)C1NC(=O)C(CC2(O)c3ccccc3N3C(=O)C(Cc4ccccc4)NC32)NC1=O (stereo unspecified)		inactive
NC[C@H]1CCC[C@@H](CNC(=O)[C@@H](Cc2c[nH]c3ccccc23)NC(=O)N2CCC3(C=Cc4ccccc43)CC2)C1	0.396	
COc1ccc(O[C@@H]2O[C@H](CO)[C@@H](O)[C@H](O)[C@H]2O)cc1OC		inactive
C=C1CCC(OC(C)=O)C2(C)CC3OC(=O)C(C)=C3CC12 (stereo unspecified)	-0.951	
O=C1OC(c2ccc(O)cc2)C(O)=C1Cc1ccccc1 (stereo unspecified)	3.91	
CC1CC(=O)C2C(O)(C1)CC(O)C13OC1c1c(O)cccc1C(=O)C23O (stereo unspecified)		inactive
CCN=C1N[C@@H]2[C@@H](O)[C@H](O)[C@@H](CO)O[C@@H]2S1	3.4	
COc1cccc(Cn2ncc3c4sc(S(C)=O)cc4n(C)c3c2=O)c1 (stereo unspecified)	2.15	

Reference: PubChem BioAssay (NCATS)
